# Source: the supplement of paper PMC11417369
# The full ranking holds about 25,000 sequences; the median of “ln(normalized median fluorescence intensity)” is about 7.1, and the highest 2% start at about 10. The sample as a whole holds a higher share of the highest values than the screen did.
# Tested on: PfSIP2 AP2 domain 1 (GST-tagged)
# Experiment: gcPBM binding intensity (ln(normalized median fluorescence intensity)); higher = stronger DNA binding
# Method in brief: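 For binding intensity, the highest Masliner-normalised natural-log median intensity across replicate spots of either probe orientation was taken. Protein bound to the array was stained with Alexa488 anti-GST antibody and scanned at 488 nm. The protein, GST-tagged P. falciparum DNA-binding domains from E. coli at about 25 μg on average, had been applied for 1 h to an Agilent 4 × 180k array of primer-extended double-stranded 36-bp intergenic genomic probes and negative controls.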
row,Sequence,gcPBM binding intensity (ln)
1,CAAAAAAAAAAAAAAACACACATTAAATTATAAAGA [CACACA_site2613],6.77
2,AATTTTGTATAGGTATCACACATGAAATATATTATT [CACACA_site5526],6.98
3,CTTGGGAAGTATTCAGTGCAAAATATAAGCAGGTCA [GTGCAC_site9758],7.75
4,CTACCTTTAATATATACACACACATAAAAAAAATAT [CACACA_site8548],7.44
5,TATATAGAGAGATATGCACACTGTATGAATGCCCCC [CACACA_site5476],9.53
6,AAAAATAAAGGGTGTGCACACAAAAATATATATATA [CACACA_site1727],9.1
7,AAAAAAAAAATATTTGAACACACGAGGATATATAAA [CACACA_site139],6.89
8,ATTTATTTTATATGTTGTACAAACATTTTAAAACAT [XGTACX_site6919],6.95
9,CATATAAAAATATATGCACACAAATAAAAAATTATA [CACACA_site9210],7.29
10,ATGGTGCAACATTATGCACACCGTTAAATAACTAAT [CACACA_site9280],11.8
11,GAACAAATTAAATAGGTGCATTAACATGTTCTATTT [GTGCAC_site9729],10.4
12,TAAATTGAGTATATTACACACATATAAATATATTAT [CACACA_site4027],6.88
13,TGTATAATATTTGGTGCACACAAATTAACAACTGTT [CACACA_site9245],11.4
14,CATAAAAATGGATACACACACATAATATATATATAT [CACACA_site3619],9.01
15,GATGTATAAAATAATACATGCATGTCCTACATATAT [TGCATGCA_site155],6.89
16,TTTATTTGTTCATGCGTGCACTTGATAACAATGTAC [GTGCAC_site9561],9.9
17,AATTATTGTGAAGGGAAAACAAAAAAGTTTATAATT [CACACA_negctrl_site1337],6.87
18,TATTTTTAACAGTGCACACATAACTTAATTATATGT [CACACA_site2194],10.6
19,TTTTTTTTTGGGTGTACACATGAATATATATTTTTT [CACACA_site5254],7.83
20,ATATTACACATATATGCACACATTGTAGTTATTTAT [CACACA_site8843],9.43
21,AACAAGTTGCATGGTGCACACATGTATTTATATCTA [CACACA_site5414],11.8
22,AATATAAATATAAATATAAATATATATATATATATA [TGCATGCA_negctrl_site603],9.38
23,ATAATTCCATAAAATAGACACACGAATGTATAATAT [CACACA_site477],7
24,TAAAAACAAAAATGTTGTACATAATATAAAACAATT [XGTACX_site6380],7.04

row,Sequence,gcPBM binding intensity (ln)
1,CACCCACCCAGACACACACACACACCCCCACCCATA [CACACA_site367],7.6
2,TATAATAATATAATGGTGCATGTATATAACCATATA,10.7
3,TATAAAAGTGGACACACACACATATATATATATATA [CACACA_site4673],9.47
4,GAATTTATGAACTGTGCATGTAAAAAAAACAACAAA [TGCATGCA_site449],8.15
5,ATATAAAATACATGGGTGCAATATATTAAACAAATA [GTGCAC_site9421],10.8
6,AATGGGATCATGGTATGTACTTACACAAATGAATTA [XGTACX_site5389],6.82
7,AATATATGTAAATGGACACACACATATATATATATA [CACACA_site9220],9.61
8,TTCTTGTTCCTGAAAGTGCATATAACAAAAATAACA [GTGCAC_site9635],9.52
9,CAAAATTAATAAGTCACACACACATCTATAATATAT [CACACA_site6519],6.78
10,TACAAAATATATATGACACACATAAAAAAAAGTATA [CACACA_site1373],6.96
11,GTTCATTCATTTTAATGTACAAATTTAACTTTTTCT [XGTACX_site680],6.91
12,TGAATAAATATAAAAGGTACACATATAAATATATAT [XGTACX_site6349],7.11
13,ATAAATAAATGGTGTTGTACTCTATTATATATATAT [XGTACX_site7835],8.66
14,TTCATTAAAATTATTACACACAGTTCTTCAACCAAA [CACACA_site3504],6.84
15,AAAATATAAAATAATGCACACATAAACAAAAAATCA [CACACA_site8382],7.33
16,TTAATGTTTGAAAGAGTGCACATAACAAAAAAAAAA [GTGCAC_site9623],11.1
17,GTTAACAAATAATGCACACAAATGGATAAAATTATA [CACACA_site3725],7.68
18,AGGTCTGTTTTATATTGTACATAAAAAGTGCACATG [XGTACX_site4529],11.4
19,AAAAAAACATAACAAAATGAAACAAAACAAAAAGAA [GTGCAC_negctrl_site577],7.28
20,TTTCTATATTGGCATACATGCAAGAACGAAAAGATT [TGCATGCA_site117],7.09
21,CATGCCGTTAAATTATGTACTTATTATTTTAATATG [XGTACX_site4209],7.03
22,TATATATTAAAAATAGTGCAAAATAATATATATATA [GTGCAC_site9716],8.84
23,ATTATTAAAATGATATGTACGCACATAATATACATA [XGTACX_site3236],7.06
24,TAAGAAATAAATAGTACACACATAGACACACGCACA [CACACA_site6821],8

row,Sequence,gcPBM binding intensity (ln)
1,ATTTTCTTTTCCATAGTGCAATATAATTATCCATCA [GTGCAC_site9547],8.36
2,GAATAATATGGACATACACACATATACATACCTATA [CACACA_site7075],7.25
3,AAAAAAAAAAAAAAAGCACACACCAATGAGCAGCTT [CACACA_site1845],7.62
4,ATATCAAATTCTGAAACACACAAAATTACACCTCTA [CACACA_site169],7.06
5,TTTATATATTTATTCACACATATAATATTCCGTCGT [CACACA_site6120],6.88
6,AAATATATGTTATATGTGCACTTTTTTTTTTTTTTT [GTGCAC_site9667],10.4
7,AAAATTTCAATAAATACACACATATATATATATATT [CACACA_site1685],7.07
8,TGTATATTTTAGTGATGTACTAATATTATTACTAAT [XGTACX_site3952],6.99
9,TATATATATATAATATGTACATATAATCAACATTTT [XGTACX_site3915],8.68
10,TTTTTGTTATTATGTGTGCACATATATATATATATA,9.79
11,AAAGAATTATATAAGGTGCACGAATGTTTCTTTAAT,10.9
12,AATGATATATTTAAATGTACACATGAAATATAATAT [XGTACX_site2678],7.06
13,TTTTTTTAAATATACACACACATTTATACAGATATA [CACACA_site5811],7.12
14,TAATATATATGTATGGCACACACGGATAAATATATA [CACACA_site930],7.04
15,TTAGCAGGACGTTTGGTGCACGTACTGTTTTTCTTT [GTGCAC_site9856],10.3
16,TTTAGTTTTTATATAGCACACATATTGTGATTATGT [CACACA_site8316],6.96
17,ATTATTTATATTATGGTGCATAATTTTGGGTTTCTT,10.2
18,ACATTTAAAATTTATGCATGTGGTGTTTTGTATATA [TGCATGCA_site534],7.26
19,ATGAAATTTATATCATGTACATACAAGAGAAAAAAA [XGTACX_site3326],7
20,TCCCCTTAATTTAAAACACACAAACAAATAAGTTAG [CACACA_site5973],6.91
21,ATTTAAGTAGTACATACACACACATATACAAAAAGA [CACACA_site9317],7.39
22,GTAGATATTTATTGAGTGCATGTTATAAAGGGAAAA [GTGCAC_site9481],9.62
23,TTATATTTAGTATATGCACACTTTATGTTTGTTATT [CACACA_site5163],7.74
24,TACAAATATATATGCACACACATATCTGTATATGTG [CACACA_site5663],7.66

row,Sequence,gcPBM binding intensity (ln)
1,ATTTTATATACAAAATGTACATATTTATTATATATG [XGTACX_site6732],6.99
2,TTTTTAATTTCAATGGTGCAGTAATAATATAATAGT,10.5
3,AATAATATTTATTTTTGTACATATGTGCATTATAAA [XGTACX_site3682],7.13
4,CGATTTTTTAAGTTTGTGCACTTAAAAACTATAACA,9.78
5,CGGCTATTTCTATATACATGCATTTAAAAAAAAAAT [TGCATGCA_site354],7.27
6,TTATAAAAAATTTTAGTGCATATATGATTTATATAT [GTGCAC_site9831],8.21
7,AAATACATATTTAGAAGTACATTTATACATTTAATA [XGTACX_site8871],7.04
8,AATATTTGCCTATGTTGTACTGACATTTTTTTAAGT [XGTACX_site6836],7.06
9,CTATGCATTTATAGTGCATGTAAAATATAAGATAAT [TGCATGCA_site71],10.3
10,AAAAATATAATATAATGTACACAAAAAAAAAAAAAT [XGTACX_site4914],7.13
11,AAAAAAAAAAAAGAAACACACACATTTGTATATAAT [CACACA_site8648],6.93
12,CCCCTTAATTAAAGGAGTACTATTTGTGAATAATAT [XGTACX_site4715],7.47
13,TACTATATCGATACCAGTACAGATTTATAAATAATA [XGTACX_site7491],6.94
14,ATTATGCACCAACACACACACACACCCCTAAAAAAT [CACACA_site2568],10.8
15,TTATCAATAAAATGCACACACTGTAATATTATTAAA [CACACA_site6055],7.18
16,ATATTATATTATTAATGTACATATATATAATTTTAA [XGTACX_site4974],7.05
17,TTATATATTTATATATGTACACATTTTACCATTTTT [XGTACX_site2142],6.9
18,TGTGCATAAATTTATGCACACATAAAAAAAAAAAAA [CACACA_site8954],9.95
19,ATATGTACGCAAGGTGCACACTGGTGCATTAAAAAA [CACACA_site1801],12.3
20,ATATTATATAATAATGCATGCACCTTATTTTCATTT [TGCATGCA_site405],11.3
21,AGAAATAAGAAATATACACACATATATATATATATA [CACACA_site2808],9.79
22,TCTTACGGATTCATTGTGCACATATATATATATATA [GTGCAC_site9896],9.46
